# Screening data from PubChem.
# SRC1 inh – human NCOA1 inhibition | Q15788 | HEK293 GAL4-SRC1 luciferase reporter, luminescence | inhibition, % at 3.6 µM | hit rate 0.12% among 360,000 | AID 588354;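 active = inhibition above the campaign mean plus 3 SD, with each screening campaign given its own cutoff, cut at about 60% in these data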;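 also: 0% = DMSO treated cells and 100% = gossypol at 36 µM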
# GalR3 antagonist – human GalR3 antagonism. HEK293 GalR3-CNG cAMP membrane potential fluorescence; galR3 body fused to GalR1 C-terminus. inhibition, % at 3 µM. hit rate 0.44% among 360,000. AID 651719;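 active = inhibition above the screen-wide average plus 3 SD, cut at about 13% in these data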;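 also: forskolin and galanin both at EC90 stimulate the cells; cAMP rise reported by CNG channel membrane potential dye signal; 0% = forskolin plus galanin with DMSO and 100% = forskolin alone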
# Target sequence (O60755 1-299 limits assumed): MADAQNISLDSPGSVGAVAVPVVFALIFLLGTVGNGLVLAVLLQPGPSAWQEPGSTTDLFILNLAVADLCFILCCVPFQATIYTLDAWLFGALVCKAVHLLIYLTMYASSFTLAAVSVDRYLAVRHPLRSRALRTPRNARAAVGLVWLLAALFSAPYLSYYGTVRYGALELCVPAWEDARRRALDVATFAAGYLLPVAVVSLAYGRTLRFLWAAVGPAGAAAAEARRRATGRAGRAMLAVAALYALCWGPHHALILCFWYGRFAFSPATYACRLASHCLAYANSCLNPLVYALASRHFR
# SRC3 inh – human NCOA3 inhibition; Q9Y6Q9; HEK293 GAL4-SRC3 luciferase reporter, luminescence; inhibition, % at 3.6 µM; hit rate 0.17% among 360,000;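 active = inhibition above a per-campaign cutoff, the mean of all compounds plus 3 SD, cut at about 60% in these data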;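 also: 0% = DMSO-treated cells and 100% = gossypol-treated cells at 36 µM; higher means less SRC3-driven luciferase light from the GAL4 reporter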
# NR2F2 inh – inhibitors of human COUP-TFII (NR2F2) | hit rate 0.7% among 370,000 | inhibition, % at 8.6 µM | HEK293T NGFI-A luciferase reporter, luminescence | AID 686940;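 active = inhibition above a per-plate cutoff, mean inhibition of test wells between control levels plus 3 SD, cut at about 38% in these data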;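 also: cells cotransfected with COUP-TFII expression vector driving the NGFI-A reporter; 0% = median of COUP-TF2 test wells and 100% = reporter-only cells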
# Target sequence (P24468 whole entry, looked up): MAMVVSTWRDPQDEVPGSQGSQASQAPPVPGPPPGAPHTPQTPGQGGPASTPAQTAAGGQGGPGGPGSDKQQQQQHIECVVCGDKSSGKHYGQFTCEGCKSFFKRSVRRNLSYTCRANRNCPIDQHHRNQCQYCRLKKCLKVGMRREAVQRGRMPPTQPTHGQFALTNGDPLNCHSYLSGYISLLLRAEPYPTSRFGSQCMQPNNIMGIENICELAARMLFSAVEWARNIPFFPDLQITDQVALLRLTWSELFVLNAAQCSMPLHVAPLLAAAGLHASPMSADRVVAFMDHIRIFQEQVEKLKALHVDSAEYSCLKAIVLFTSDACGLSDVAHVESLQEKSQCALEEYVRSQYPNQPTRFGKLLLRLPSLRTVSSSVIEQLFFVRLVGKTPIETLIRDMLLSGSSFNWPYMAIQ
# LRH-1 inv ag – suppresses constitutive activity of human LRH-1; O00482; HEK293T StAR-luciferase reporter, LRH-1 transfected, 24 h; inhibition, % at 3.6 µM; hit rate 0.13% among 360,000; AID 602396;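 active = inhibition above the mean inhibition of all tested compounds plus 3 SD, cut at about 73% in these data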;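 also: 0% = DMSO wells and 100% = reporter-only cells lacking LRH-1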
# SRC2 inh – human SRC2 (NCOA2) inhibition; Q15596; AID 651957; hit rate 0.17% among 370,000; inhibition, % at 9 µM; HEK293 GAL4-SRC2 luciferase reporter, luminescence;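 active = inhibition above the mean inhibition of all tested compounds plus 3 SD, set per campaign, cut at about 52% in these data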;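 also: 0% = DMSO treated cells and 100% = cells given Gossypol at 36 µM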
# VP16 Luc counter – VP16 inhibition counter-screen for COUP-TFII | shares compounds with NR2F2 inh | HEK293 Gal4-VP16 luciferase reporter, luminescence | inhibition, % at 8.5 µM | hit rate 25% among 2,500 | AID 687007; in the data active = inhibition above about 13%
# NR2F2 inh conf – COUP-TFII (NR2F2) inhibition, confirmation assay; HEK293 NGFI-A luciferase reporter, luminescence; hit rate 45% among 2,500; shares compounds with NR2F2 inh; inhibition, % at 8.5 µM;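 active = mean inhibition over three repeats above a set limit taken from the earlier primary screen, cut at about 38% in these data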;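 also: 100% = cells given the luciferase reporter alone without the COUP-TF2 vector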
# Numbers without * were called inactive; · = no result shown; ! = not confirmed by another sample. An excerpt weighted towards active compounds, which were near 1.1% of everything screened.
SMILES,SRC1 inh,GalR3 antagonist,SRC3 inh,NR2F2 inh,LRH-1 inv ag,SRC2 inh,VP16 Luc counter,NR2F2 inh conf
COc1ccc(C(CNC(=O)c2ccc(Cl)c(S(=O)(=O)N3CCCC3)c2)N2CCCC2)cc1 (stereo not drawn),2.1,-7.3,3.4,-10.6,8.1,-7.6,·,·
Cc1ccc(S(=O)(=O)NC(=O)Cn2nnc(-c3ccccc3)c2COc2ccc3ccccc3c2)cc1,5.7,-6.1,6.3,-6.6,23.0,0.8,·,·
COC(=O)c1ccc(NC(=O)c2nc(S(=O)(=O)Cc3cccc(C)c3)ncc2Cl)cc1,-80.7,-4.1,-58.5,39.6*,11.4,59.6*,45.8*,14.9
CN(C)CCN(Cc1ccccc1)S(=O)(=O)c1ccc(-c2ccc(=O)[nH]n2)s1,13.7,11.2,13.0,8.1,-14.1,-1.0,·,·
Cc1ccc(NC(=O)C2CCN(c3ncnc4sc(C)c(C)c34)CC2)cc1S(=O)(=O)N(C)C,24.4,2.9,35.2,48.4*,-2.9,4.0,8.5,30.5
CCc1nc2ccccc2c(C(=O)OCC(=O)Nc2ccc(S(=O)(=O)N3CCOCC3)cc2)c1C,15.4,-1.7,-0.8,14.2,14.4,4.4,·,·
Cc1cccc(-c2cccc3c4c([nH]c23)[C@@H]2C[C@H](N(C)C(=O)Nc3ccccc3)[C@H]([C@H](C)O)CN2CC4)c1,·,·,·,-8.5,·,10.4,·,·
Cc1cc(C(=O)COc2ccccc2C(N)=O)c(C)n1CC1CCCO1 (stereo not drawn),-21.0,12.0,21.2,56.6*,32.9,-2.2,-23.9,39.3*
COc1cccc(C(=O)N2CCN(C(=O)c3cccc4ccccc34)CC2)c1OC,-6.7,0.0,16.4,5.9,-17.6,-2.2,·,·
CC(C)(C)c1ccc(/C=C(\c2nc3ccccc3[nH]2)S(=O)(=O)c2ccccc2)cc1,-0.2,·,30.4,·,41.3,·,·,·
CC(C)(C)n1ncc2c(=O)n(CC(=O)OCc3ccccc3)cnc21,42.1,-3.8,60.0,60.7*,10.3,32.6,59.2*,80.5*
CC(C)(C)CCNc1nc(-c2ccccn2)nnc1-c1ccccc1,·,·,·,51.6*,·,·,4.2,13.5
C=CCN1[C@H](C#N)[C@@H](c2ccc(Br)cc2)[C@H]1CO,·,·,·,-18.6,·,-8.9,·,·
Cc1c(CCC(=O)O)c(=O)oc2cc3oc4c(c3cc12)CCCC4,-20.4,-7.9,13.8,42.4*,14.0,64.0*,58.8*,50.4*
O=C(Nc1cccc(Cl)c1)c1ccc(F)c(S(=O)(=O)NCc2cccs2)c1,6.3,-5.8,20.5,38.0*,7.8,8.0,-10.1,12.6
CCCCCCC(=O)N(O)C1CC(=O)N(c2ccc(F)cc2)C1=O (stereo not drawn),1.6,-0.2,26.7,38.1*,-2.4,28.3,-4.1,44.4*
CC(C)c1c(C(=O)N/N=C/c2cccc(OCc3ccc(F)cc3)c2)nnn1-c1nonc1N,-12.1,-2.0,-14.4,-12.3,-4.4,-7.1,·,·
c1ccc(-c2ccc(CNc3nc(-c4ccccn4)nnc3-c3ccccc3)cc2)cc1,·,·,·,55.1*,·,·,-1.9,18.4
O=C(c1ccccc1)c1ccc(Cn2cc(CCCO)nn2)cc1,5.9,-8.2,2.8,37.4*,19.7,1.7,5.7,13.2
COc1ccc(CN(C)C(=O)c2cccc(NC(=O)CC3SC(N4CCCCC4)=NC3=O)c2)c(OC)c1 (stereo not drawn),12.7,-6.8,45.4,58.2*,18.6,27.0,0.3,43.8*
O=S(=O)(C/C(=C/CO)S(=O)(=O)c1ccccc1)c1ccccc1,-99.3,4.4,-39.4,76.1*,-59.2,72.1*,37.5*,57.9*
O=C(NCC1CCN(C(=O)C(=O)c2cccs2)CC1)c1cccnc1,·,-7.0,·,2.2,·,3.1,·,·
Nn1c(SCC(=O)Nc2nccs2)nnc1-c1cc(-c2ccc(Cl)cc2)n[nH]1,·,·,·,0.8,·,-33.1,·,·
O=C(NC1CCCC1)c1cc(COc2ccc3ncccc3c2)on1,23.6,·,37.2,·,35.7,·,·,·
COc1ccccc1C(=O)Nc1ccncc1,6.7,-2.5,-4.4,-3.8,5.3,-11.4,·,·
SMILES,SRC1 inh,GalR3 antagonist,SRC3 inh,NR2F2 inh,LRH-1 inv ag,SRC2 inh,VP16 Luc counter,NR2F2 inh conf
CC(C)C[C@H]1COc2cc(NCCCN3CCOCC3)ccc2S(=O)(=O)N1,·,1.9,·,-13.3,·,-2.2,·,·
Cc1cccc(OCC(=O)Nc2ccc(N3CCN(C(=O)c4ccco4)CC3)cc2)c1,-24.1,8.2,23.3,63.7*,19.8,2.0,1.0,34.3
C=CCn1c(C)cc(C(=O)COc2ccc(C)nc2[N+](=O)[O-])c1C,50.3,-5.3,37.5,39.6*,39.5,61.1*,-10.6,16.5
CN(CCOc1ccc(Cl)cc1)C(=O)c1cccc(S(=O)(=O)N2CCN(c3ccccc3)CC2)c1,15.3,-7.8,3.5,58.8*,30.9,29.6,5.9,44.3*
CN(C)c1cc[n+](CC(=O)c2ccc(-c3ccccc3)cc2)cc1,34.8,-3.9,57.4,52.2*,86.1*,-2.9,11.8,48.4*
COc1ccc(NS(=O)(=O)c2cccc(C(=O)NN=Cc3ccc(OC)cc3OC)c2)cc1,0.1,-3.6,-2.5,37.6*,-0.7,9.1,-7.0,-5.3
CCn1cc(C(=O)Nc2ccc(Oc3cccnc3)cc2)c2ccccc21,·,4.8,·,-14.3,·,7.8,·,·
C[C@H](CO)N1C[C@H](C)[C@@H](CN(C)C(=O)CN2CCOCC2)Oc2cc(Br)ccc2S1(=O)=O,-13.0,-4.1,-8.5,6.9,5.7,4.6,·,·
COc1ccc(OC)c(NC(=O)COc2cc(O)c3c(c2)OC(C)(C)CC3=O)c1,-49.7,1.5,5.6,2.0,21.6,-7.5,·,·
CC1CNCCN1S(=O)(=O)c1cccc2cnccc12 (stereo not drawn),4.3,-3.6,16.6,41.3*!,-1.4,30.8,2.9,10.7
COc1ccc(CCNC(=O)c2ccc(Cl)c(S(=O)(=O)N3CCCC3)c2)cc1,0.5,-3.4,12.8,40.8*,10.2,-29.0,-3.8,19.7
COC(=O)[C@]12C[C@H](CC(=O)N3CCOCC3)C(=O)N(Cc3ccccc3)C1=C[C@H](COCc1ccccc1)O[C@@H]2C,·,·,·,-5.9,·,13.9,·,·
O=Cc1cscc1[B-](F)(F)F,·,-2.3,·,-6.0,·,-24.6,·,·
COC(=O)c1c(NC(=O)CCCC(=O)O)sc(C)c1C,14.9,-4.0,-2.9,-6.2,-1.0,24.2,·,·
CC(C)(C)C(=O)Nc1ccc(NC(=O)c2ccco2)nc1,78.8*,-8.0,78.2*,84.3*,75.2*,81.9*,77.6*,94.9*
